# Only some compounds are listed: those with a hit (about 6.7% of all), similar ones and a draw of the others.
# Tcruzi prolif = T. cruzi intracellular proliferation inhibitors, primary screen, cell-based, beta-gal Tulahuen parasites, NIH3T3 host, luminescence. T. cruzi beta-gal in NIH3T3, GalScreen luminescence, 90 h. inhibition, % at 8.34 µM. hit rate 5.9% among 77,000. AID 624255, 2012;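 active = mean inhibition above about 93%, with at least 55% of replicates each passing it, limit read from the data, passing the limit was not always enough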
# C diff growth = C. difficile growth inhibitors, primary screen, HTS; Clostridium difficile clinical isolate growth, OD600, 24 h; hits give low values; growth activity, negative = inhibition, % at 16 µg/mL (by protocol); hit rate 0.25% among 86,000; AID 1259249, 2017;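 active = mean growth activity at or below -80% and every replicate also at or below -80%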;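 also: 0% = DMSO wells and -100% = levofloxacin 16 µg/mL wells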
# Pf Dd2 growth = P. falciparum Dd2 growth inhibitors, primary screen, SYBR Green fluorescence, single dose replicates | activity change, % at 10 µM | 72 h; hits give low values | hit rate 2.3% among 94,000; in the data active = activity change below about -80%
# * = called active by the depositor; ? = inconclusive; / = no result given; ! = repeats disagree.
SMILES,Tcruzi prolif,C diff growth,Pf Dd2 growth
COc1cccc(CN2CC3(CN(Cc4ccccn4)C3)c3c([nH]c4cc(OC)ccc34)[C@H]2CO)c1,/,12.7,-86.9*
COc1ccc(C#Cc2ccc([C@@H]3[C@@H](CO)N4CCCCN(Cc5ccncc5)C[C@@H]34)cc2)cc1,83.0,-4.6,-28.1
COc1ccc2c3c([nH]c2c1)[C@H](CO)NCC31CCN(C(=O)c2ccccc2)CC1,/,0.8,-84.1*
Cc1ccc(S(=O)(=O)N2CC[C@@H]3[C@H](CO)Nc4ccc(C#Cc5ccc(F)cc5)cc4[C@@H]32)cc1,-11.3,-11.6,-3.0
Cc1ccc(S(=O)(=O)Nc2ccc3c(c2)C(=O)N([C@H](C)CO)C[C@@H](C)[C@H](CN(C)C(=O)C2CCCCC2)OCCCC[C@H](C)O3)cc1,7.9,-9.2,-10.4
C[C@H]1CCCCO[C@H](CN(C)C(=O)Nc2ccc(C(F)(F)F)cc2)[C@@H](C)CN([C@@H](C)CO)C(=O)c2cc(NC(=O)Nc3ccccc3)ccc2O1,/,-3.3,-83.2*
CCCNC[C@H]1[C@@H](c2ccc(C3=CCCCC3)cc2)[C@@H](CO)N1C(=O)C1CCC1,/,6.6,-83.3*
C[C@@H]1CN([C@@H](C)CO)S(=O)(=O)c2ccc(Br)cc2O[C@H]1CN(C)C(=O)C1CCCCC1,73.8,1.0,-1.3
COc1ccc(S(=O)(=O)N(C)C[C@H]2OCCCC[C@@H](C)Oc3ccc(NS(=O)(=O)c4ccc(Cl)cc4)cc3C(=O)N([C@H](C)CO)C[C@@H]2C)cc1,/,-18.0,-27.7
C[C@@H]1CCCCO[C@H](CN(C)CC2CC2)[C@H](C)CN([C@@H](C)CO)C(=O)c2cc(NC(=O)c3ccccc3)ccc2O1,29.9,-9.5,-84.4*
C[C@H]1CN([C@@H](C)CO)C(=O)c2cccc(NC(=O)C3CCCCC3)c2O[C@@H]1CN(C)Cc1ccc(C(=O)Nc2ccccc2N)cc1,85.3,-8.6,-87.9*
C[C@@H]1CN([C@@H](C)CO)C(=O)c2cc(NC(=O)NC3CCCCC3)ccc2O[C@@H](C)CCCCO[C@H]1CN(C)CC1CCCCC1,83.8,/,-84.7*
Cc1ccc(S(=O)(=O)Nc2ccc3c(c2)C(=O)N([C@@H](C)CO)C[C@@H](C)[C@@H](CN(C)S(=O)(=O)c2ccc(C)cc2)OCCCC[C@@H](C)O3)cc1,91.3,/,-56.4
CCC(=O)N1CC[C@@H]2[C@@H](CO)N(C)c3ccc(-c4ccccc4F)cc3[C@@H]21,89.2,8.7,20.7
C[C@@H]1CCCCO[C@@H](CN(C)S(=O)(=O)c2cccs2)[C@H](C)CN([C@@H](C)CO)C(=O)c2cc(NC(=O)NC3CCCCC3)ccc2O1,92.8,24.0,-45.3
O=C(NC1CCCC1)N1CCCCN2[C@H](CO)[C@@H](c3ccc(-c4cccnc4)cc3)[C@@H]2C1,59.3,7.8,-38.6
O=C(CN1CCOCC1)N1CCCCN2[C@H](CO)[C@@H](c3ccc(C#Cc4ccccc4)cc3)[C@@H]2C1,64.3,-1.6,-0.9
CO[C@@H](CN(C)C(=O)Nc1ccc(F)cc1)[C@@H](C)CN(Cc1ccccc1Cl)[C@H](C)CO,7.3,/,-34.9
C/C=C/c1ccc([C@H]2[C@@H](CO)N(S(C)(=O)=O)[C@@H]2CN(CC)C(=O)CC)cc1,13.1,-4.1,7.8
C[C@H]1CN([C@@H](C)CO)C(=O)c2cc(NC(=O)CCCCCC(=O)Nc3ccccc3N)ccc2O[C@@H]1CN(C)S(=O)(=O)c1cn(C)cn1,/,9.5,20.0
C[C@H](CO)N1C[C@H](C)[C@H](CN(C)C(=O)Nc2cccc3ccccc23)OCCCC[C@H](C)Oc2ccc(NC(=O)C3CCCCC3)cc2C1=O,70.4,2.1,-77.9
COc1ccc(NC(=O)N2CCCCN3[C@@H](CO)[C@@H](c4ccc(C#Cc5ccccc5)cc4)[C@@H]3C2)cc1,70.5,-97.5*,-37.0
COCC#Cc1ccc2c(c1)O[C@H](CN(C)C(=O)C1CC1)[C@@H](C)CN([C@H](C)CO)S2(=O)=O,-7.3,/,16.2
C[C@@H]1CCCCO[C@H](CN(C)S(=O)(=O)c2ccc(Cl)cc2)[C@H](C)CN([C@@H](C)CO)C(=O)c2cc(NC(=O)Nc3ccccc3)ccc2O1,88.2,/,?
C[C@@H]1CN([C@H](C)CO)C(=O)c2cccc(NC(=O)CCCCCC(=O)Nc3ccccc3N)c2O[C@H]1CN(C)C(=O)Nc1ccc(C(F)(F)F)cc1,/,9.5,-88.0*
SMILES,Tcruzi prolif,C diff growth,Pf Dd2 growth
CN(C)C(=O)C[C@@H]1CC[C@@H]2[C@H](COC[C@@H](O)CN2Cc2ccc(C(F)(F)F)cc2)O1,11.0,-6.9,12.8
C[C@@H]1CN([C@H](C)CO)C(=O)c2cc(NC(=O)Nc3ccccc3)ccc2O[C@@H](C)CCCCO[C@H]1CN(C)Cc1ccc2c(c1)OCO2,62.1,26.3,-81.6*
COc1ccccc1C#Cc1ccc2c(c1)O[C@@H](CN(C)Cc1cccnc1)[C@H](C)CN([C@H](C)CO)S2(=O)=O,/,6.4,-46.7
C[C@@H]1CN([C@@H](C)CO)S(=O)(=O)c2ccc(C#CC3CCCC3)cc2O[C@@H]1CN(C)C(=O)Nc1cc(F)ccc1F,/,/,-30.7
COc1ccc(CN2CC3(CCN(Cc4ccccn4)CC3)c3c(n(C)c4cc(OC)ccc34)[C@H]2CO)cc1,/,/,17.9
C[C@H]1CN([C@@H](C)CO)C(=O)c2cccc(NC(=O)c3ccc(-c4nccs4)cc3)c2O[C@@H]1CN(C)Cc1ccc2c(c1)OCO2,9.6,3.0,-33.6
C[C@@H]1CCCCO[C@@H](CN(C)S(=O)(=O)c2ccc(Cl)cc2)[C@@H](C)CN([C@H](C)CO)C(=O)c2cc(NC(=O)CCCCCC(=O)Nc3ccccc3N)ccc2O1,9.3,/,-78.4
C[C@H](CO)N1C[C@H](C)[C@H](CN(C)Cc2ccc(C(F)(F)F)cc2)OCCCC[C@H](C)Oc2ccc(NS(=O)(=O)c3ccc(F)cc3)cc2C1=O,20.6,3.7,-15.7
C[C@@H]1CN([C@@H](C)CO)C(=O)c2cccc(NC(=O)CCCCCC(=O)Nc3ccccc3N)c2O[C@@H]1CN(C)S(=O)(=O)c1ccc(F)cc1,/,-4.7,-92.3*
O=C(C[C@H]1C[C@H]2c3cc(NC(=O)c4cccnc4)ccc3O[C@H]2[C@H](CO)O1)NCc1ccccc1F,-18.9,1.5,7.3
C[C@H]1CN([C@@H](C)CO)C(=O)c2cc(C#Cc3ccccn3)cnc2O[C@@H]1CN(C)Cc1ccncc1,65.2,-1.2,-9.1
COc1ccc2c3c([nH]c2c1)[C@H](CO)N(CC1CC1)CC31CCN(S(=O)(=O)c2cccc(F)c2)CC1,/,7.8,-89.6*
C[C@@H]1CCCCO[C@H](CN(C)Cc2ccc(Cl)c(Cl)c2)[C@@H](C)CN([C@@H](C)CO)C(=O)c2cc(NC(=O)c3ccccc3)ccc2O1,/,22.1,-89.8*
COc1ccc2c3c(n(C)c2c1)[C@H](CO)NCC31CCN(S(=O)(=O)c2cccc(C)c2)CC1,/,-2.3,-79.9
COc1ccc2c3c([nH]c2c1)[C@@H](CO)N(Cc1cc(F)ccc1F)CC31CCN(C(=O)CN(C)C)CC1,/,5.8,-85.5*
C[C@@H]1CN([C@@H](C)CO)C(=O)c2cccc(NC(=O)CCCCCC(=O)Nc3ccccc3N)c2O[C@H]1CN(C)S(=O)(=O)c1ccc(F)cc1,/,-4.7,-75.9
